# Measurements as given in PubChem BioAssay AID1159506 (National Center for Advancing Translational Sciences (NCATS), 2015).
# In all, about 59,000 sequences were measured (the read-out: median about -0.00055, lowest 2% from about -2 on). This is one part of a sample in which the lowest values are shown more often than they occur.
# Assay: Identification of proteins required for the processing of the EWS-FLI1 nascent transcript;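 further: robust z of luciferase light less the median z of siRNAs with the same seed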
# Settings: TC32 Ewing sarcoma NR0B1-luc vs CMV-luc (EWS-FLI1 target promoter against control promoter), 48 h; screened at 20 nM (by protocol)
# In short: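 Readout: OneGlo luminescence, 48 h post-transfection, TC32-NR0B1-luc vs TC32-CMV-luc in parallel. siRNA 20 nM final, RNAiMax lipid, 600 cells/well; z-score-MAD transformed, then seed-adjusted.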
row,Sequence,seed-corrected z-score
1,UCACUGUCGCCGUCAAAGC against CCKBR,-2.68
2,UGACUAAUAAGAAUGCCCG against SLC2A2,-0.863
3,AAAGUUGCUAUGAAGCGAG against PSMA8,-2.62
4,UUUCUGAUCAUCUUGGUCC against SAFB,-0.16
5,UUUGCGACAAAACAGUUUG against DEPTOR,0.125
6,UUGUAUUCAUCCUUGAAGC against CCDC89,-2.42
7,AUCCUUAAUGUAACUAUUG against C12orf60,0.108
8,UGUCUAAUAAGGCCUGAGC against ZFP3,-0.177
9,UCUUUAUCACGGUCAAAUG against GPALPP1,-0.108
10,UGUUUGACCAUUCCGUAUC against VRK1,0.29
11,UUGUAGAUGCUGAAUGUCC against DNAAF1,0.337
12,UACAAGAUUAUAGGCGGUC against TRAPPC11,0.0691
13,UAACUCAUCAACUUUAUCG against CHMP4B,-0.576
14,UCACGUACAAGAGCACUCG against GRHL2,0.132
15,UACUUUACGUUCUUCGAUC against PAGE4,0.246
16,ACUUGGAAAUCUCUUUUCG against FAM117A,0.27
17,UCAACACCCAGGUAGCGGA against DUSP26,-2.05
18,UACUCGACCUUCUUUCACC against PPP3CB,0.354
19,UCAUUGAGAAUUCUCCGGG against NENF,2.29
20,UCAGGUAGCAGGGUAUUGG against LTA4H,-0.0663
21,UUUCCAACAUGAUCCACUG against TM2D2,0.00525
22,UCCAGUUGUAUGUAAGGGC against ZDHHC6,-1.09

row,Sequence,seed-corrected z-score
1,UCCAUUGAUAGAACCAUCU against HFE2,-0.476
2,UCGCGGAUCAGAAAGGUGC against SOCS3,-1.04
3,UAAUAUGAUGUCUUCAACC against GABRQ,0.559
4,UCGGUAACAAAAAUUAGUG against RNF217,0.42
5,UUCUGGUAGAUGUGACUGC against ZNF83,-0.405
6,UUACGAAUGGGCAAAAUUG against ZCWPW1,-0.169
7,AAAGCCCAAAUAUAGUUCC against NEUROD4,0.947
8,UACCAGAUGUCUUUUGUGC against IL33,0.0107
9,AUUCUGAUCUAGGCGAUGG against C5orf15,-2.22
10,AUAGUUCCCUCGAUGAGGC against CCS,0.322
11,UUGACCAUCAAGUAUUAGC against WDR47,-10.6
12,UGUUGUCAAAACCACUGCC against CTBP1,-1.98
13,UCGUGCUACACCAUGAGUC against CTTNBP2,0.0923
14,UCCAGUUGUACUUCUUGCC against GFOD1,-3.99
15,UUCUGAGCAGGUUCUACUG against SGOL1,-2.98
16,UGAGGUCCACGAUAUCUAG against PYDC1,0.555
17,UUCUUCUCGGCCUGUUUCC against RPL13A,0.511
18,UGAACCGAGACUGUGGCAC against SERF1B,-0.313
19,AGUGAAUCGAGAGCAAUGG against ELP5,0.672
20,UAAGCAUAUAUUCCCGUAC against CDC7,0.52
21,AUAAGUUGCAGCAAAAUCC against MAB21L1,-0.725
22,UACCUGAAAACCUAGUUUC against TBPL1,-0.106

row,Sequence,seed-corrected z-score
1,AAUCUCAUGAGUUGCAACC against MMP26,-0.158
2,UGGUCUGCAAAGGUAAUGC against PLRG1,0.251
3,UUCCUUAGAAACUGCAUAC against JMY,-0.827
4,AAACUGCUCGCUGUCAUUC against NCDN,-2.2
5,AAUGUACAAGUGGUCAUUC against MAGED2,-2.83
6,UCCAUGACAAUGUCCACUC against VAT1,-0.662
7,UAAGUAGACGUGCAGAUCA against MFSD6L,0.136
8,UUACUUUCUUCAACCAAAG against TRMT6,0.527
9,UAUGUUAUCAGUCCAUCUG against MND1,0.573
10,UAGGUCAAGAUAACCAUGC against OR8K1,-13.9
11,AAGGCAACAGUGUCCCAUG against SMIM22,-1.28
12,AAAUUCGUAAGCUCUGUGG against C2orf70,1.37
13,UCGUUGAUCACAAUUAGCU against ADAM11,0.436
14,UAUCUAAUUUUGGAAUCUC against VRK1,-0.281
15,UAGUCGUUCUUCUACAGCC against MBIP,0.411
16,AUAGUUGCGGAUGAAGUCU against KAZN,-3.51
17,UCACAAAACACUUUGCCGU against LIMD1,0.194
18,UCACGAACUGGACUUUACC against GRM7,-0.806
19,AACCAUACUACAGUCAAUC against TIMM17A,0.0529
20,UACACUAGCAUUGCACUCC against ARHGEF19,0.989
21,UUUGAUAUUCAUAACGAUC against N4BP2L2,0.28
22,UUCCGAAUGGAAACUCUGG against BCL7C,0.615

row,Sequence,seed-corrected z-score
1,UUCUCUCAAGCUUCAAUGG against ZNF286A,0.716
2,UAUUGAUCUGCCGAGGAGC against CYFIP1,-0.5
3,UUGUCGUUCAGCAAACUCC against ASCC2,-2.07
4,AUACAUCCGAUUAAGAGGC against SERINC5,-2.74
5,UUCUUGGUAAGAUCGAGAG against RNF43,-2.77
6,UUUGGGCAGAUAGAAGGAG against ADAMTS15,0.203
7,AGUGUCUCUACUCAGGUUC against CSF2,1.91
8,UCUAAUUCCAUACUGAUUC against PRKCQ-AS1,-0.219
9,UCAUCAUCAAAGGCGAUGG against GDNF,-2.86
10,UCAGGGCAAAGUGGGAUGA against OXER1,-2.06
11,UGCAUGAUGAGUGAGGUGC against CYP26B1,-0.927
12,UCAGGUGCAAAGCUACUGG against PARK2,-2.4
13,UUUAGCUCUGGAACAAUGC against SLC38A1,0.0432
14,AUAUGAUUAGGUAGGUUUG against GDPD2,0.805
15,UGAUGAGAUAGAGCCGUGC against TRIM56,-0.836
16,UUGACAUUUACUUCAGUUU against TRABD,0.607
17,AAACGUUUGGAGCCUCUUG against NOXO1,-2.35
18,UGAUCUGCUAGGCAAGAGG against FASTKD1,-0.665
19,UGCUAGACAAUUCCACUUC against SLX4,-1.39
20,AACUGGGACUUGUUUUACC against FAM83F,0.219
21,AAUGUGAUCAAAAAUAGCC against NAT2,0.2
22,UGAGGACAUCGAAGAGGCC against HTR6,1.21

row,Sequence,seed-corrected z-score
1,UGUAUUUUAUGUCUCUCCC against PLAC8L1,-0.115
2,UUCUUAUAUGUAGUACGGG against ZNF506,-0.657
3,UUAAUUGCAUUUGCAGACC against CCDC171,0.492
4,UGACUUUAAGUUUUGGGCC against LINC00999,0.159
5,UAUGAAGAGGAGACCAACC against PSMD10,-0.0551
6,UGUAGUCACUUUCACAUUC against CCR2,-2.02
7,UUCGGGUUGUUCUUUUUCC against TCHP,0.00716
8,UUGGUUGUCAUGAUCAGUG against PAPD7,0.333
9,UUCCUGAGUUCUUUCGUCC against DYRK1B,-0.484
10,UUCCUGAUUAGUAAUGUCG against RAB5B,0.136
11,UACGUGCCGAGUCAUCAGU against DOK4,-2.12
12,UCAGUUCUUGCAGUGCACC against FAM212B,-0.229
13,AAAGGUUCACCACAUAGCC against SORL1,-3.01
14,UAGAUGUCUGGAGCCCAUC against LYPD6,-0.74
15,AAACUUCACUGUUACUUGG against LYSMD1,-0.262
16,UAUAAGUUUCCUCCCAUGC against TM6SF1,0.269
17,AAAGUAAUAGAAGUGUUUG against MOB3B,0.429
18,AGAGAUCCCGUGUAUGACC against SLC30A2,-0.311
19,UGCCGAGAAGUUUGGCUCC against TPBGL,-0.407
20,UCCCUGACAACUCCAGGGU against CLDN9,0.379
21,UGUCGGAUGAGGUCAUUGC against TNS4,-2.96
22,AAAGGCUUAAUUUUUACCU against TOMM7,1.3

row,Sequence,seed-corrected z-score
1,UUCAUGUUCAGAGUCAACG against SSRP1,1.02
2,UGAACAUAAAUUCCAGCUC against CLEC2L,0.442
3,AAGUGGAACACUCAAGUCC against ZNF471,-1.03
4,UGUAUUGCAAGGUUAUAAC against ZNF836,0.433
5,UUCUUGCCUAGACAGCACC against JAK1,0.139
6,AAGACAAUAAUGUUGCUGC against CLDN17,-0.436
7,UAGCUUGAUAAUAACCAGC against EMC8,0.529
8,UUAGUUCGUUCCUCUGUGC against PSMC5,1.1
9,UUGACGUGCAUGAAGGACC against DUSP3,-0.254
10,UCUCCUUACAUAACACUUC against EPHX2,0.0978
11,UCUGUUCCAAUACUGCUUG against CD209,-0.501
12,UUUGAGGAAAGGAACUGCC against FAM228A,0.28
13,AUCGAUGAUAGCCUGCUCG against ANXA8L1,-2.86
14,UUAAGAGUGACUCAAUUUG against MGAT2,-0.219
15,UUAUGUGAACCAUCGCAGG against CISD2,0.515
16,UAUGCUUUCUUGACAGCCC against KCNAB1,-4.96
17,UACAUGUCAAAUGAGCUCC against KIR2DL5B,-2.25
18,AAACUUAUAGAACUCACUG against CCDC148,-0.143
19,UUUUUCUGAACUCUCGUCU against C1orf174,-1.93
20,UCGCUGAUUAGCUUUCUCC against CUX2,0.0999
21,GUUGUAUUCGUCGUCGUCC against NKX6-2,0.127
22,UUUUGCACCUGGGUCCUAC against LRWD1,0.154
